GRP78 ERSR act: induces the endoplasmic reticulum stress response in human glioma cells; AID 602332; 420,000 tested, 0.02% active; Potency, µM, actives largely listed as activators; U87-MG GRP78 promoter luciferase reporter, 16 h; note: series mostly up to about 76 µM; nearly all actives have a fitted effect of over 35% in size
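Stably transfected U87-MG glioma cells carrying a GRP78-based luciferase sensor; 16 h compound incubation. Luminescence end-point read 10 min after Bright-Glo addition at room temperature.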
TRPML1 blocker: human mucolipin-1 channel inhibition. TRPML1-inducible cells, Ca2+ dye fluorescence, FDSS; stronger effect = lower value; inhibition of EC80 agonist-evoked calcium signal. activity change, negative = inhibition, % (test concentration not listed). 390,000 tested, 0.02% active. AID 624415; in the data active = activity change below about -50%; inconclusive = between about -30% and that limit;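 note: stimulus is agonist 54-4 at its EC80 concentration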
Target sequence (Q9GZU1 whole entry, looked up): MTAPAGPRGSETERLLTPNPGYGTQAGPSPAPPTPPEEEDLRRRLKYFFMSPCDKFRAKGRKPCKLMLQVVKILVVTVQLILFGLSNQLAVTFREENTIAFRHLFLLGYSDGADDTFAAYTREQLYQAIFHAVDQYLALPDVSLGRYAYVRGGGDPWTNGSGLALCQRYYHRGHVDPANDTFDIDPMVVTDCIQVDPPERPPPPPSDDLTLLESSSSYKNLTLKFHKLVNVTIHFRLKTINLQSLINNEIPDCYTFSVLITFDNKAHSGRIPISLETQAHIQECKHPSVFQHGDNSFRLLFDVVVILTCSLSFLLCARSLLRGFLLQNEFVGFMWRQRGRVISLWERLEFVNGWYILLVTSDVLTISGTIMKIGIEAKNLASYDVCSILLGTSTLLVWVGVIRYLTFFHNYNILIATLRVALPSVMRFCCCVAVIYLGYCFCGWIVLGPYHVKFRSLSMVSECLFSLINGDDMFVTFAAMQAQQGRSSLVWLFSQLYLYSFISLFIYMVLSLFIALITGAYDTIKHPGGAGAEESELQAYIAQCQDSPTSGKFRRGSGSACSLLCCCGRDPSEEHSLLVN
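Calcium fluorescence in TRPML1-DL cells induced overnight with Tet: a 110 s read after compound pin addition, then a 110 s antagonist read after challenge with 54-4 at 4 uM final (EC80).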
Vif-A3G inh: inhibitors of Vif-APOBEC3G interaction. Potency, µM (top dose mostly 46.1 µM), hits mostly inhibitors. HeLa A3G-eYFP + Vif (tagged APOBEC3G with the HIV-1 protein that degrades it), YFP fluorescence, overnight. 410,000 tested, 0.076% active; note: nearly all actives have a fitted effect of over 60% in size
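HeLa cells stably expressing Vif and C-terminally eYFP-tagged A3G, seeded overnight at 37 deg C, then exposed to compound by pintool overnight at 37 deg C. Rise in yellow fluorescence (Ex 488/Em 500-530, Acumen) marks blocked Vif-driven A3G degradation.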
12-LOX inh: ALOX12 (human) lipoxygenase inhibition. purified 12hLO, xylenol orange hydroperoxide absorbance. Potency, µM (top dose mostly 108 µM), actives largely listed as inhibitors. 580,000 tested, 1.1% active. P18054
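Hydroperoxide product was detected by ferrous iron/xylenol orange as the 573 to 405 nm absorbance ratio. Arachidonic acid at 40 uM (final) was turned over for 30 min at room temperature by 150 nM human 12hLO, pH 7.0 Hepes buffer, after 15 min compound preincubation.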
TRPML1 agonist: agonists of human TRPML1 channel; TRPML1-expressing cells, Ca2+ dye fluorescence, FDSS; 410,000 tested, 0.12% active; activation, % (test concentration not listed); Q9GZU1; in the data active = activation above about 50%; inconclusive = mostly about 30% to 49%
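Cells: TRPML1-DL, 1X Tet inducer, ~16 h at 37 degrees C/5% CO2. Dye: ABD Ca8 no-wash + quencher, 45-90 min RT. Read: 10 s baseline, compound add, 110 s agonist phase; 54-4 EC80 (4uM final), 110 s antagonist phase.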
Vif-A3F inh: blocks the Vif interaction with APOBEC3F; Potency, µM (series often up to 46.1 µM); HeLa A3F-eYFP + Vif (tagged APOBEC3F with the HIV-1 protein that degrades it), YFP fluorescence increase; AID 602313; 390,000 tested, 0.2% active; note: nearly all actives have a fitted effect of over 65% in size
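HeLa cells stably expressing Vif plus C-terminally eYFP-tagged A3F were seeded, incubated overnight at 37 deg C, dosed with compound, incubated overnight again at 37 deg C. Yellow fluorescence (Ex 488/Em 500-530) reported blocked Vif-mediated A3F-eYFP degradation.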
Of the large screens only hits and unclear results are named; the others gave an inactive call. Compounds with a hit are over-represented: about 1.3% of the library has one in this group of screens. Unless noted, calls come from the whole dose curve; as a rule, active = well fitted curve in the direction sought with a large enough effect; inconclusive = small, poorly fitted or top-dose-only effect, or another doubt; inactive = no such curve, though single readings can be large; an effect the other way counts as inactive or inconclusive.

O=C(c1ccoc1)N1CC(CO)C2(CCNCC2)C1 (stereo not given)	none (no result: GRP78 ERSR act, TRPML1 blocker, Vif-A3G inh, TRPML1 agonist, Vif-A3F inh)
Cc1ccc(/C=C2\C(=O)NC(=O)N(Cc3ccccc3Cl)C2=O)o1	Vif-A3G inh inconclusive, 12-LOX inh 32µM
CCN(CC)C(=O)c1ccc(NC(=O)c2cccc(C(F)(F)F)c2)cc1	none
C[N+]1(C)C2CCC1CC(OC(=O)c1c[nH]c3ccccc13)C2 (stereo not given)	12-LOX inh 45µM
O=c1oc2ccccc2c(O)c1C(c1ccc([N+](=O)[O-])cc1)c1c(O)c2ccccc2oc1=O	12-LOX inh 7.9µM
COc1ccc(CCC(=O)N2CCC3(CC2)NCc2ccccc2-n2ccnc23)cc1	none (no result: GRP78 ERSR act, TRPML1 blocker, Vif-A3G inh, TRPML1 agonist, Vif-A3F inh)
C[N+]1(C)[C@@H]2CC[C@H]1CC(OC(=O)[C@@H](CO)c1ccccc1)C2 (stereo not given in full)	12-LOX inh 18µM
COc1ccc(CNCCc2c[nH]c3ccccc23)c(OC)c1OC	none
CN1/C(=C\C=C2C(=O)NC(=O)NC2=O)C(C)(C)c2ccccc21	Vif-A3G inh inconclusive, TRPML1 agonist 81, Vif-A3F inh 11µM
N#C/C(=C\c1ccc(O)c(O)c1)C(=O)NCCCNC(=O)/C(C#N)=C/c1ccc(O)c(O)c1	GRP78 ERSR act 37µM (no result: TRPML1 blocker, Vif-A3G inh, 12-LOX inh, TRPML1 agonist, Vif-A3F inh)
O=c1ccc(-c2ccccc2)c2n1C[C@H]1C[C@@H]2CN(Cc2ccc(CO)o2)C1	none (no result: GRP78 ERSR act, TRPML1 blocker, Vif-A3G inh, TRPML1 agonist, Vif-A3F inh)
CCOc1ccc(CNCCc2c[nH]c3ccccc23)cc1OCC	none (no result: GRP78 ERSR act, TRPML1 blocker, Vif-A3G inh, TRPML1 agonist, Vif-A3F inh)
COc1cc2c(cc1OCc1ccccc1)N(C(=O)c1cc3ccccc3n1C)CC21CCN(C)CC1	12-LOX inh 32µM (no result: GRP78 ERSR act, TRPML1 blocker, Vif-A3G inh, TRPML1 agonist, Vif-A3F inh)
Cc1ccc(/C=C2/C(=O)NC(=O)N(Cc3ccc(F)cc3)C2=O)o1	none (no result: GRP78 ERSR act, TRPML1 blocker, Vif-A3G inh, TRPML1 agonist, Vif-A3F inh)
Cc1ccccc1CN1CCNCC1	12-LOX inh inconclusive
O=C(N/N=C/c1c(O)n(CCC2=CCCCC2)c(=S)[nH]c1=O)c1ccccc1	12-LOX inh 28µM
CCOc1cncc(/C=C/CCNC)c1	12-LOX inh 18µM (no result: TRPML1 blocker, Vif-A3G inh, TRPML1 agonist, Vif-A3F inh)
CCN(CC)C(=O)c1ccc(NC(=O)c2cc(-c3ccco3)nc3ccccc23)cc1	12-LOX inh 32µM (no result: GRP78 ERSR act, TRPML1 blocker, Vif-A3G inh, TRPML1 agonist, Vif-A3F inh)
CC1(C)CSC(=NCc2ccccc2)N1	TRPML1 agonist 91
CC(C)c1ccc(C(c2c(O)c3ccccc3oc2=O)c2c(O)c3ccccc3oc2=O)cc1	12-LOX inh 7.1µM, Vif-A3F inh inconclusive
O=C(CCc1c[nH]c2ccccc12)N1[C@H]2CC[C@@H]1c1cnc(-c3ccc(F)cc3)nc1C2	none (no result: GRP78 ERSR act, TRPML1 blocker, Vif-A3G inh, TRPML1 agonist, Vif-A3F inh)
O=C1NCc2ccccc2CC12CCCN(Cc1ccccn1)C2 (stereo not given)	none (no result: GRP78 ERSR act, TRPML1 blocker, Vif-A3G inh, TRPML1 agonist, Vif-A3F inh)
COc1cc2c(cc1OCc1ccccc1)N(C(=O)c1ccncc1)CC21CCN(C)CC1	none (no result: GRP78 ERSR act, TRPML1 blocker, Vif-A3G inh, TRPML1 agonist, Vif-A3F inh)
c1ccc(Nc2ccc(Nc3ccccc3)cc2)cc1	12-LOX inh 14µM
CC(C)NC(=O)N1C[C@@H]2C[C@H](C1)c1ccc(C3CCCCC3)c(=O)n1C2	12-LOX inh 32µM (no result: GRP78 ERSR act, TRPML1 blocker, Vif-A3G inh, TRPML1 agonist, Vif-A3F inh)
Cc1ccc(CNCCc2c[nH]c3ccccc23)c(C)c1	12-LOX inh 13µM (no result: GRP78 ERSR act, TRPML1 blocker, Vif-A3G inh, TRPML1 agonist, Vif-A3F inh)
C[N+]1(C)C2CCC1CC(OC(=O)c1ccco1)C2 (stereo not given)	none
Cc1ccccc1CN1CCN(Cc2cccc(F)c2)CC1	12-LOX inh 0.11µM (no result: GRP78 ERSR act, TRPML1 blocker, Vif-A3G inh, TRPML1 agonist, Vif-A3F inh)
O=C(N/N=C/c1c(O)n(CCC2=CCCCC2)c(=O)[nH]c1=O)c1ccccc1	12-LOX inh inconclusive
C[N+]1(C)C2CC[C@H]1CC(OC(=O)C(CO)c1ccccc1)C2 (stereo not given in full)	none
COc1ccc(CNC(=O)N2[C@H]3CC[C@@H]2c2cncnc2C3)cc1	none (no result: GRP78 ERSR act, TRPML1 blocker, Vif-A3G inh, TRPML1 agonist, Vif-A3F inh)
Cc1cc(/C=C2\C(=O)NC(=O)N(c3ccc(Cl)cc3)C2=O)c(C)n1-c1sc2c(c1C#N)CCCC2	GRP78 ERSR act inconclusive, 12-LOX inh 11µM
O=C(CCn1ccc2cc(S(=O)(=O)N3CCCCCC3)ccc21)N1CCC2(CC1)OCCO2	none (no result: GRP78 ERSR act, TRPML1 blocker, Vif-A3G inh, TRPML1 agonist, Vif-A3F inh)
Clc1cccc(CNCCc2c[nH]c3ccccc23)c1	12-LOX inh 4.5µM
CCC(C(=O)N1CCC(C#N)(c2ccccc2)CC1)n1cccn1 (stereo not given)	none (no result: GRP78 ERSR act, TRPML1 blocker, Vif-A3G inh, TRPML1 agonist, Vif-A3F inh)
O=C(c1ccccc1)N1CCC(C(=O)O)(c2ccccc2)CC1	none (no result: GRP78 ERSR act, TRPML1 blocker, Vif-A3G inh, TRPML1 agonist, Vif-A3F inh)
